Test results taken from PubChem BioAssay (EPA / NIEHS).
Inconclusive results are not listed. The source made the active and inactive calls. The calls were made as follows, unless noted: active = hit-call score of the fitted dose curve at least 0.9, where 1 is the maximum; inactive = score below 0.9.

Tests used:
[1] = biological target: Glucocorticoid receptor (Homo sapiens) (UniProt P04150); assay: ATG_GR_TRANS: Attagene TRANS-FACTORIAL HepG2 Assay for human Glucocorticoid Receptor (GR) (AID 2282978; active = hit-call score of the fitted dose curve at least 0.9, where 1 is the maximum;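 also: activators score as hits since higher reporter transcript over DMSO is fitted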); conditions: HepG2 Attagene TRANS GR reporter, mRNA transcription
Sequence of Glucocorticoid receptor (Homo sapiens) (P04150 whole entry, looked up, the tested form may be a part): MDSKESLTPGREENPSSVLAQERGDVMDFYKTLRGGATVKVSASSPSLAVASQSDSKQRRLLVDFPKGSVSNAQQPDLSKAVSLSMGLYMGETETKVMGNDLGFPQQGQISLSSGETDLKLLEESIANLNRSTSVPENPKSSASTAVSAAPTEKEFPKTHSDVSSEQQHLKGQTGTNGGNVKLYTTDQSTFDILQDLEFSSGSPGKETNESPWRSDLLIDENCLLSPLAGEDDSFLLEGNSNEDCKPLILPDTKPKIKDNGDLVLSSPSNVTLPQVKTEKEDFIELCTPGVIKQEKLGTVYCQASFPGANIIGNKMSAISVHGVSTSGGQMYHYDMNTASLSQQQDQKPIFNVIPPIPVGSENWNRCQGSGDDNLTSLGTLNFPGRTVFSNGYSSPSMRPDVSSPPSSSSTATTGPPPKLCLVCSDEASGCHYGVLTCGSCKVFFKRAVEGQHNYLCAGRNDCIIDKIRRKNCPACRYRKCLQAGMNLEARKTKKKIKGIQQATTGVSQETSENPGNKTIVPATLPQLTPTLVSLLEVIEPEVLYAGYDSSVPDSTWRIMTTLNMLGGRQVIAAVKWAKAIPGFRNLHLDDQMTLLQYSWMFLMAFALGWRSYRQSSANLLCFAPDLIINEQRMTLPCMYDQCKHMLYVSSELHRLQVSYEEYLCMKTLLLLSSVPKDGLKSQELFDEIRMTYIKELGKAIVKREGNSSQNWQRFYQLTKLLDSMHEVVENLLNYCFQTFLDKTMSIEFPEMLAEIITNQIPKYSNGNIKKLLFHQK
In short: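 In this trans-factorial format, exogenous NR-GAL4 chimeric proteins in transfected HepG2 cells regulate GAL4-UAS reporter transcription. After 24 h treatment, reporter mRNA induction relative to DMSO is read by RT-PCR and capillary electrophoresis.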

[2] = biological target: human RAR-related Orphan Receptor beta (RORb), RORB (gene 6096) (UniProt Q92753); assay: ATG_RORb_TRANS: Attagene TRANS-FACTORIAL HepG2 Assay for human RAR-related Orphan Receptor beta (RORb) (AID 2283010; active = hit-call score of the fitted dose curve at least 0.9, where 1 is the maximum)
Sequence of human RAR-related Orphan Receptor beta (RORb), RORB (gene 6096) (Q92753 whole entry, looked up, the tested form may be a part): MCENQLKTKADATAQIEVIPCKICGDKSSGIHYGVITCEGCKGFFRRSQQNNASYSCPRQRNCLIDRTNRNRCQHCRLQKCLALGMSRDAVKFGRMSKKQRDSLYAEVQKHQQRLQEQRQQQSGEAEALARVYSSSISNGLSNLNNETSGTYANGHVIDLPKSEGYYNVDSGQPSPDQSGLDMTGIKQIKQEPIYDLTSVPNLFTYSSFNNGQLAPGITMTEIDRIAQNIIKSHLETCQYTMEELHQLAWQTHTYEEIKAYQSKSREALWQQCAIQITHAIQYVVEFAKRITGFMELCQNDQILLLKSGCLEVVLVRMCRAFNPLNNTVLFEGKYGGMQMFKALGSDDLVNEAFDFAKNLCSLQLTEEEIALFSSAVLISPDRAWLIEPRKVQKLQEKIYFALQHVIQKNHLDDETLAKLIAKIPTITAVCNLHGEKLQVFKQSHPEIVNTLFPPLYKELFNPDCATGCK
In short: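 Transfect HepG2 with multiple GAL4-UAS reporter transcription units; dose chemicals for 24 h; isolate RNA, reverse-transcribe and PCR-amplify reporter sequences; label, digest and resolve fragments by capillary electrophoresis; fit increases relative to DMSO.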

[3] = read-out: Interleukin 6 (IL6), IL6 (gene 3569); assay: BSK_BT_xIL6: BioMAP Diversity Plus: BT Assay for Interleukin 6 (IL6) Biomarker Activity (AID 2284228); conditions: primary human B cells with PBMC
In short: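 Human B cell/PBMC co-culture; secreted IL-6 quantified by Luminex xMAP 24 h after chemical dosing, fitted relative to DMSO. Parallel PBMC viability by Alamar Blue after 1 h pretreatment, 20 ng/mL SEB and TSST-1, 90 h incubation.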

[4] = read-out: Tumor necrosis factor (Homo sapiens) (UniProt P01375); assay: BSK_BT_xTNFa: BioMAP Diversity Plus: BT Assay for Tumor necrosis factor alpha (TNF-alpha) Biomarker Activity (AID 2284230); conditions: primary human B cells with PBMC
In short: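 Endpoint derived in the positive direction versus DMSO vehicle. Cells: B cells together with PBMC, exposed 24 h before TNF-alpha in the medium was read on the Luminex xMAP platform.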

[5] = read-out: Vascular cell adhesion molecule 1 (VCAM1), VCAM1 (gene 7412); assay: BSK_MyoF_VCAM1: BioMAP Diversity Plus: MyoF Assay for Vascular cell adhesion molecule 1 (VCAM1) Biomarker Activity (AID 2284231); conditions: primary human lung fibroblasts
In short: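 Primary human lung fibroblasts (BioMAP MyoF system) dosed with chemical, VCAM-1 measured by ELISA 24 hours later. Fitted in the positive direction against DMSO; parallel SRB staining assessed cytotoxicity.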

[6] = read-out: Collagen I, COL1A1 (gene 1277); assay: BSK_MyoF_CollagenI: BioMAP Diversity Plus: MyoF Assay for Collagen I Biomarker Activity (AID 2284238); conditions: primary human lung fibroblasts
In short: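 Primary human lung fibroblasts (MyoF system) treated 24 h; Collagen I quantified by ELISA and fitted in positive direction against DMSO. Parallel SRB total-protein staining assessed overt cytotoxicity.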

[7] = read-out: Interleukin 17F (IL17F), IL17F (gene 112744); assay: BSK_BT_xIL17F: BioMAP Diversity Plus: BT Assay for Interleukin 17F (IL17F) Biomarker Activity (AID 2284243); conditions: primary human B cells with PBMC
In short: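 Human PBMC co-cultured with B cells, compound exposure 24 h; secreted IL-17F quantified by Luminex xMAP, referenced to DMSO control. PBMC viability measured in parallel by Alamar Blue reduction.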

[8] = read-out: Actin alpha 1 (ACTA1), ACTA1 (gene 58); assay: BSK_MyoF_ACTA1: BioMAP Diversity Plus: MyoF Assay for Actin alpha 1 (ACTA1) Biomarker Activity (AID 2284244); conditions: primary human lung fibroblasts
In short: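 Cells were exposed to chemical for 24 h before a-SMA levels were quantified by ELISA in human lung fibroblasts. Increases were fitted against DMSO as negative control; parallel SRB staining (0.1% after 10% TCA fixation, 560 nm) assessed cytotoxicity.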

[9] = read-out: Basic fibroblast growth factor (bFGF), FGF2 (gene 2247); assay: BSK_MyoF_bFGF: BioMAP Diversity Plus: MyoF Assay for Basic fibroblast growth factor (bFGF) Biomarker Activity (AID 2284246); conditions: primary human lung fibroblasts
In short: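 Chemicals are added to human lung fibroblast cultures and incubated 24 h. bFGF is then measured by ELISA, while parallel cultures receive SRB staining for total protein as a cytotoxicity check. Data are fitted upward against DMSO.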

[10] = read-out: Collagen IV, COL4A1 (gene 1282); assay: BSK_MyoF_CollagenIV: BioMAP Diversity Plus: MyoF Assay for Collagen IV Biomarker Activity (AID 2284247); conditions: primary human lung fibroblasts
In short: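 Human lung fibroblast system, 24 h chemical exposure. Endpoint: Collagen IV by ELISA, upward fit vs DMSO.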

[11] = read-out: Interleukin-8 (IL8), CXCL8 (gene 3576); assay: BSK_MyoF_IL8: BioMAP Diversity Plus: MyoF Assay for Interleukin-8 (IL8) Biomarker Activity (AID 2284261); conditions: primary human lung fibroblasts
In short: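 Human lung fibroblast (MyoF system) cultures dosed for 24 h, then IL-8 measured by ELISA. Response taken relative to DMSO; parallel SRB total-protein staining for cytotoxicity.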

Decorin, DCN (gene 1634) = assay: BSK_MyoF_Decorin: BioMAP Diversity Plus: MyoF Assay for Decorin Biomarker Activity (AID 2284265); conditions: primary human lung fibroblasts
In short: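 Human lung fibroblast cultures were dosed for 24 h, and decorin was then measured by ELISA. Parallel cultures were stained with sulforhodamine B for total protein as a cytotoxicity check. Gain of signal was fitted relative to DMSO.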

[12] = BSK_MyoF_SRB: Viability Assessment in the BioMAP Diversity Plus: MyoF Assay (AID 2284267); conditions: primary human lung fibroblasts;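 also: total protein by SRB absorbance in parallel cultures as cytotoxicity measure; cells assessed 24 h after compound addition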
In short: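 Confluent human lung fibroblasts were exposed to test chemicals for 24 h. Parallel wells were then fixed in 10% TCA, stained with 0.1% sulforhodamine B and measured at 560 nm. DMSO served as baseline for curve fitting.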

[13] = biological target: human Retinoic Acid Receptor beta (RARb), RARB (gene 5915) (UniProt P10826); assay: ATG_RARb_TRANS: Attagene TRANS-FACTORIAL HepG2 Assay for human Retinoic Acid Receptor beta (AID 2283004; active = hit-call score of the fitted dose curve at least 0.9, where 1 is the maximum)
Sequence of human Retinoic Acid Receptor beta (RARb), RARB (gene 5915) (P10826 whole entry, looked up, the tested form may be a part): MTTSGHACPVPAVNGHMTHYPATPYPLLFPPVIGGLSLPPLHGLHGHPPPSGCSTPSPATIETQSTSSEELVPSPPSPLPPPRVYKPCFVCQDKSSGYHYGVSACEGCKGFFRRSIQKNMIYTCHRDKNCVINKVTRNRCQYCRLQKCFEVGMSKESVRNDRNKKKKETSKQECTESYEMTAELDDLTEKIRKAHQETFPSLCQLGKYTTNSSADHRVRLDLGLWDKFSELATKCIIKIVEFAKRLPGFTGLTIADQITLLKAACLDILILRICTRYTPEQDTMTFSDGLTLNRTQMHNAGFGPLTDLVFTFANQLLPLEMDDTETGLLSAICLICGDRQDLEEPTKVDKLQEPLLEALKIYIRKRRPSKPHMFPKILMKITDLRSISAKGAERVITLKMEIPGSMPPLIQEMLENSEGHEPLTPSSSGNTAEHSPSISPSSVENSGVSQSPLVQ
In short: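 HepG2 cells were transiently transfected with GAL4-UAS reporter units that report activity of exogenous chimeric NR-Gal4 proteins, then exposed to compound for 24 h. Reporter mRNA was quantified by RT-PCR with capillary electrophoresis fluorescence, as gain of signal over DMSO.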

[14] = biological target: human Retinoic Acid Receptor gamma (RARg), RARG (gene 5916) (UniProt P13631); assay: ATG_RARg_TRANS: Attagene TRANS-FACTORIAL HepG2 Assay for human Retinoic Acid Receptor gamma (RARg) (AID 2283009; active = hit-call score of the fitted dose curve at least 0.9, where 1 is the maximum)
Sequence of human Retinoic Acid Receptor gamma (RARg), RARG (gene 5916) (P13631 whole entry, looked up, the tested form may be a part): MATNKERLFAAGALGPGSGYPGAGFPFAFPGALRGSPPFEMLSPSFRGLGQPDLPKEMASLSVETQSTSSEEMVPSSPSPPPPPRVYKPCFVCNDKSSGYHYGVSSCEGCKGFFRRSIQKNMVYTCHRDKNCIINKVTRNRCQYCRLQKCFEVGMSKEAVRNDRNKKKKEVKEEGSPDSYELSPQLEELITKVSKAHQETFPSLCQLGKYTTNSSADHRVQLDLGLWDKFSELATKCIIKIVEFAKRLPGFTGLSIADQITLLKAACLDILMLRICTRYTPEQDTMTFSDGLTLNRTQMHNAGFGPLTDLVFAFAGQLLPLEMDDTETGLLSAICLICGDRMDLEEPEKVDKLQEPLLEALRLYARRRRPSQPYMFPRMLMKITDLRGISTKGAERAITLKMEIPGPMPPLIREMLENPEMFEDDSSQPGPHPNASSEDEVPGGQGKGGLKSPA
In short: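 TRANS format measured activity of exogenous NR-GAL4 fusion (RARg) in transfected HepG2 liver cells after 24 h dosing. Induced reporter RNA was detected by RT-PCR/capillary electrophoresis fluorescence, analysed in the positive direction against DMSO.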

[15] = CCTE_Harrill_HTTr_CellCount_MCF7: CCTE's Cell Proliferation Assessment for the High-Throughput Transcriptomics (HTTr) Platform, Harrill Lab (AID 2284012; active = hit-call score of the fitted dose curve at least 0.9, where 1 is the maximum;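 also: cells exposed to compound for six hours; intended direction is loss of nuclei count meaning fewer cells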)
In short: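 Cell count served as viability reporter: loss of Hoechst-stained nuclei, counted by high content imaging, marks decreased growth or survival. Exposure was 6 h in MCF-7 cells across eight concentrations, with DMSO as baseline.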

[16] = CEETOX_H295R_MTT_cell_viability: Viability Assessment in the CeeTox HT-H295R MTT Assay (AID 2283718);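 as to AC50: curve fitted both ways so AC50 may mark viability loss or gain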
In short: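 MTT reduction (0.5 mg/ml, 4 h at 37 C; absorbance at 570 and 650 nm) gave viability as background-corrected percent change versus controls. H295R cells had 48 h forskolin (10 uM) prestimulation, then 48 h chemical exposure at 0.1% DMSO.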

[17] = biological target: Retinoic acid receptor alpha (Homo sapiens) (UniProt P10276); assay: ATG_RARa_TRANS: Attagene TRANS-FACTORIAL HepG2 Assay for human Retinoic Acid Receptor alpha (RARa) (AID 2283005; active = hit-call score of the fitted dose curve at least 0.9, where 1 is the maximum)
Sequence of Retinoic acid receptor alpha (Homo sapiens) (P10276 whole entry, looked up, the tested form may be a part): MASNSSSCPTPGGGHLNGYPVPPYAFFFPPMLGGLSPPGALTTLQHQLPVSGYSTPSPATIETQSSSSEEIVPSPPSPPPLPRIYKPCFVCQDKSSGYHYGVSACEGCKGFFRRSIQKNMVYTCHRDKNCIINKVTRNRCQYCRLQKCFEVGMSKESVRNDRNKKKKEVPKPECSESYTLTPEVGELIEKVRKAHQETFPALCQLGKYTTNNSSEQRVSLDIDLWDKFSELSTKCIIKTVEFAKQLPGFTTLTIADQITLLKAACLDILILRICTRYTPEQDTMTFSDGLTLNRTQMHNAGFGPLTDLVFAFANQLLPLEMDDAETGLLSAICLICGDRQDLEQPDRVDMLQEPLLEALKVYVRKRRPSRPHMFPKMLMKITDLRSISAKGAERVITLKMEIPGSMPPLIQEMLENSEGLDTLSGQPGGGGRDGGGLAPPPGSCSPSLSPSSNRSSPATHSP
In short: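 Reporter transcripts, measured by RT-PCR with fluorescent labeling and capillary electrophoresis after 24 h dosing, reflect activity of an exogenous human RARa–GAL4 fusion in transiently transfected HepG2. Fitted for increase relative to DMSO.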

[18] = tested on: Thyroperoxidase (TPO), gene 54314; assay: CCTE_Simmons_AUR_rTPO: CCTE's Amplex UltraRed Assay for Thyroperoxidase (TPO) Inhibition, Simmons Lab (AID 2283662; active = hit-call score of the fitted dose curve at least 0.9, where 1 is the maximum;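 also: potency for loss of signal meaning inhibition of peroxidase activity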)
In short: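 Endpoint is decreased Amplex UltraRed fluorescence after a 30-min, 37C reaction of rat thyroid microsomes with 300 uM H2O2. Eight test concentrations (5 nM–87.5 uM final) in 0.5% DMSO, three biological replicates each.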

[19] = biological target: Luciferin 4-monooxygenase (Photinus pyralis) (UniProt P08659); assay: CCTE_Simmons_QuantiLum_inhib_2: CCTE's Firefly Luciferase Inhibition Assay, Simmons Lab (AID 2283767; active = hit-call score of the fitted dose curve at least 0.9, where 1 is the maximum)
Sequence of Luciferin 4-monooxygenase (Photinus pyralis) (P08659 whole entry, looked up): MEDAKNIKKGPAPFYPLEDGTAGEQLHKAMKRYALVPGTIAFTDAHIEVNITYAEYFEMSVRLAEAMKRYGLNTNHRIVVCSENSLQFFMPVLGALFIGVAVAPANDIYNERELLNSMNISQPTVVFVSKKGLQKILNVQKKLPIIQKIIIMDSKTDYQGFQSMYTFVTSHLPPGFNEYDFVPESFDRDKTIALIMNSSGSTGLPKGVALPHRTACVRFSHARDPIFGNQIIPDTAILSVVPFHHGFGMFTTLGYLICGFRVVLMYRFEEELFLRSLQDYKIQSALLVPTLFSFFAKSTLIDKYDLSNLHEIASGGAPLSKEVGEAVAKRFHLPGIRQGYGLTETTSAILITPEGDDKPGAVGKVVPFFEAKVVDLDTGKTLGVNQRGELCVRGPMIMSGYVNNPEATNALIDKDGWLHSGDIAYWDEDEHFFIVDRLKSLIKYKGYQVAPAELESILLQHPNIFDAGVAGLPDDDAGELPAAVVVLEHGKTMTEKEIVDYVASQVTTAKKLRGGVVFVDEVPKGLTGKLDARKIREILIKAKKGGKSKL
In short: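 First, 5 ng purified luciferase in phosphate buffer with BSA is dispensed per well. Next, test chemicals (5 nM to 87.5 uM final, 0.5% DMSO) are added and incubated 30 min at 37C in darkness. Finally, luciferin reagent is injected and luminescence read kinetically.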

Measured: AC50

Sequence of Tumor necrosis factor (Homo sapiens) (P01375 whole entry, looked up): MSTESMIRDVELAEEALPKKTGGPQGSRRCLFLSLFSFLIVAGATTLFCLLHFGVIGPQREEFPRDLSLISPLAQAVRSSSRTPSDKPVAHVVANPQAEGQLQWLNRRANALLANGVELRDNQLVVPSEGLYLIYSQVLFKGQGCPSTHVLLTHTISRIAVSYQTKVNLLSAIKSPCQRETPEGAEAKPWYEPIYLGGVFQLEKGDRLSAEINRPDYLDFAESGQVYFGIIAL

CCCCCCCCCCCC#N
active: [5] 30.7 µM | [6] 20.6 µM | [8] 26.5 µM | [9] 32.9 µM | [12] 30.5 µM
inactive: [1] | [2] | [3] | [4] | [7] | [10] | [11] | Decorin, DCN (gene 1634)

CN1C(=O)CCS(=O)(=O)C1c1ccc(Cl)cc1 (centres undefined)
inactive: [13] | [14] | [15]

O=C(CCN1CC1)OCC(CO)(COC(=O)CCN1CC1)COC(=O)CCN1CC1
inactive: [1]

CCC(C)(C)O
inactive: [15]

CCCCOP(=O)(O)OCCCC
inactive: [1]

CC(Cc1ccc(C(C)(C)C)cc1)CN1C[C@@H](C)O[C@@H](C)C1 (some centres undefined)
active: [16] 65.8 µM

C=C(Cl)Cl
inactive: [13] | [17] | [14]

Nc1cc(Cl)cc(Cl)c1
active: [18] 17.1 µM
inactive: [19]

CC(C)(Cl)Cl
inactive: [15]

CCCOC(=O)c1ccccc1C(=O)OCCC
inactive: [3] | [4] | [5] | [6] | [7] | [8] | [9] | [10] | [11] | Decorin, DCN (gene 1634) | [12]

N#CCCCl
inactive: [1] | [17]

COCC(=O)N(c1c(C)cccc1C)N1CCOC1=O
inactive: [3] | [4] | [5] | [6] | [7] | [8] | [9] | [10] | [11] | Decorin, DCN (gene 1634) | [12]

CN(C)CCC#N
inactive: [17] | [14]

O=C(NC(=O)c1c(F)cccc1F)Nc1ccc(Oc2ccc(C(F)(F)F)cc2Cl)cc1F
inactive: [13] | [17] | [14] | [16]

C=CCO
inactive: [1]

[CH3][Sn]([CH3])([Cl])[Cl]
inactive: [2]

CC(C)CCCCCCCOC(=O)c1ccccc1C(=O)OCCCCCCCC(C)C
inactive: [3] | [4] | [5] | [6] | [7] | [8] | [9] | [10] | [11] | Decorin, DCN (gene 1634) | [12]

CC[N+](=O)[O-]
inactive: [13]

c1ccc(Nc2ccc3ccccc3c2)cc1
active: [3] 29.9 µM | [4] 20 µM | [5] 31.2 µM | [6] 31 µM | [7] 30.8 µM | [8] 29 µM | [9] 31 µM | [12] 35.5 µM
inactive: [16] | [10] | [11] | Decorin, DCN (gene 1634)

CCOC(=O)NC(=S)Nc1ccccc1NC(=S)NC(=O)OCC
active: [18] 16 µM
inactive: [1] | [13] | [2] | [19] | [15]

c1ccc2c(c1)CCCC2
inactive: [1]

CNC(=O)Oc1cc(C)c(SC)c(C)c1
active: [3] 8.6 µM | [4] 29.7 µM | [7] 20 µM
not listed: [1] | [2] | [13] | [14] | [17] | [18] | [19]
inactive: all other assays above

CCOP(=O)(OCC)Oc1ccc([N+](=O)[O-])cc1
inactive: [2] | [16]
